Results from PubChem BioAssay (NCI).
About 83,000 compounds went through this panel and 20% of them were active in at least one assay; those are over-represented in the sample as a whole.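 Interpretation: 100, growth as untreated; towards 0, rising growth inhibition; 0, no net growth; 0 to -100, cell death. Compounds scoring below 10 were considered active.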 Activity calls are given as the source filed them.

tested on: HL-60(TB) leukemia; assay: NCI-60 one-dose screen, 48 h (100 = growth as untreated, 0 = no growth, -100 = all killed); conditions: 10 µM unless noted

Q: How did the growth turn out when `CCC1S/C(=N\N=C(\C)c2cc3cc(Cl)ccc3o2)N(c2ccccc2)C1=O` (stereo not given) was run?
A: The growth was 103% (inactive).

Q: `CN1CCN(Cc2ccc(NC(=O)c3cncc(C#Cc4cnc5ccc(Cl)nn45)c3)cc2C(F)(F)F)CC1` was tested. Which growth did it give?
A: Its growth is -17.6% (active).

Q: How did the growth turn out when `COC(=O)CCC1=C(C)/C(=C/c2[nH]c(-c3ccc[nH]3)cc2OC)N=C1C` was run?
A: Its growth is -23.3% (active).

Q: Which growth does the source give for `CCCCCCCCCCCC[n+]1ccccc1` here?
A: The growth was -49.7% (active).

Q: Which growth does the source give for `Cc1cc(C(=O)NOCCO)c(Nc2ccc(I)cc2F)n(C)c1=O` here?
A: Its growth is 20.8% (inactive).

Q: How did the growth turn out when `S=C1SCN(Cc2cccs2)CN1Cc1cccs1` was run?
A: The growth was 91% (inactive).

Q: For `CCOC(=O)/C=C1\S/C(=N\Nc2cc(=O)[nH]c3ccc(Br)cc23)N(c2ccccc2)C1=O`, which growth is on record?
A: Its growth is -12.1% (active).

Q: With `NS(=O)(=O)c1cc(Br)c2c(c1)S(=O)(=O)NCN2` as the compound, how does the growth read?
A: The growth was 71.2% (inactive).

Q: `COc1cc(-c2cnc3nonc3n2)c(OC)c2c1OCO2` was tested. Which growth did it give?
A: The growth was 88.8% (inactive).

Q: Which growth does the source give for `CN(C)c1ccc2nc3ccc(=[N+](C)C)cc-3oc2c1` here?
A: Its growth is -21% (active).

Q: For `COC(=O)CNC(=O)c1ccc(NC(=O)c2[nH]c(C)c(Cl)c2Cl)c(O[C@H]2CCNC2)c1`, which growth is on record?
A: Its growth is 95.7% (inactive).

Q: For `CSc1nc(-c2ccc(F)cc2)c(C#N)c(N2CCOCC2)n1`, which growth is on record?
A: Its growth is 79.6% (inactive).

Q: For `N=C(c1ccccc1)N(Cc1ccccc1)Cc1ccccc1`, which growth is on record?
A: The growth was 82.6% (inactive).

Q: `O=C(CSc1nnc(Nc2ccccc2)s1)NCCc1ccc(F)cc1` was tested. Which growth did it give?
A: The growth was 110% (inactive).

Q: How did the growth turn out when `Cc1cc(NS(=O)(=O)c2ccccc2)c(OS(=O)(=O)c2ccccc2)cc1C` was run?
A: The growth was 105% (inactive).

Q: With `c1ccc(-c2n(Cc3ccc4ccccc4n3)cc[n+]2Cc2ccc3ccccc3c2)cc1` as the compound, how does the growth read?
A: The growth was -54.3% (active).

Q: For `CCN(CC)CCCC(C)Nc1ccnc(/C=C/c2ccc(Cl)cc2)c1` (stereo not given), which growth is on record?
A: The growth was 65.9% (inactive).

Q: Which growth does the source give for `NS(=O)(=O)c1ccc(N2N=C(c3ccccc3)CCC2=O)cc1` here?
A: Its growth is 64.2% (inactive).

Q: For `CC/C(=C(/c1ccc(Cl)cc1)c1ccc(OCCN(C)C)cc1)c1ccc(Cl)cc1`, which growth is on record?
A: The growth was 64.9% (inactive).

Q: For `CCCCCCCNC(=O)CCCNc1ncnc2c1ncn2-c1cccc(C(C)O)c1` (stereo not given), which growth is on record?
A: Its growth is 24% (inactive).

Q: With `COc1ccc(Nc2ncccc2NC(=O)c2cn(Cc3cccc(Oc4ccccc4)c3)nn2)cc1OC` as the compound, how does the growth read?
A: Its growth is 55.8% (inactive).

Q: With `O=C(CCCCCCN1CC(=O)N2[C@H](c3ccc(Br)cc3)c3[nH]c4ccccc4c3C[C@@H]2C1=O)NO` as the compound, how does the growth read?
A: Its growth is 5.8% (active).

Q: `Nc1ccccc1NC(=O)c1ccc(CN2CCC/C(=C\c3ccccn3)C2=O)cc1` was tested. Which growth did it give?
A: Its growth is -18% (active).

Q: For `CCCCCN1C=C/C(=C\C(=O)N(C)c2ccc(OC(F)(F)F)cc2)c2ccccc21`, which growth is on record?
A: The growth was 111% (inactive).

Q: How did the growth turn out when `N#Cc1c(N)nc2c(c1N)C(c1ccc(F)cc1)c1ccc(N)cc1O2` (stereo not given) was run?
A: The growth was 110% (inactive).

Q: Which growth does the source give for `COc1ccc(CCN2C(=O)CCSC2=S)cc1` here?
A: Its growth is 72.3% (inactive).

Q: How did the growth turn out when `Cc1ccc(C(=O)NC2c3ccccc3Oc3ccccc32)cc1` was run?
A: The growth was -3.42% (active).

Q: For `CC1CN(S(=O)(=O)c2oc(-c3ccc(Cl)cc3)nc2C#N)CC(C)O1` (stereo not given), which growth is on record?
A: The growth was 23.4% (inactive).

Q: For `COc1ccc(C(=O)COc2ccc(/C=C3\Oc4ccc(OC)cc4C3=O)cc2)cc1`, which growth is on record?
A: The growth was 94.1% (inactive).

Q: How did the growth turn out when `Cc1cccc(C[C@H](NC(=O)Nc2ccc(C)cc2F)C(=O)N[C@@H]2C(=O)N3C[C@H](O)C[C@H]3C(=O)N3CCN(C)C[C@H]3C(=O)N[C@@H](C)C(=O)N3C[C@H](C)C[C@H]3C(=O)O[C@H]2C)c1` was run?
A: Its growth is 24.2% (inactive).

Q: With `COc1ccc(/C=C2/CN(CCC#N)C/C(=C\c3ccc(OC)cc3)C2=O)cc1` as the compound, how does the growth read?
A: The growth was 13.6% (inactive).

Q: With `COc1ccc2cc(-c3ccc(-c4ccc(C(=N)N)s4)s3)ccc2c1` as the compound, how does the growth read?
A: Its growth is 36.5% (inactive).

Q: With `O=C(NCN1C(=O)c2cccc3cccc(c23)C1=O)N1CCC(Cc2ccccc2)CC1` as the compound, how does the growth read?
A: The growth was 96.1% (inactive).

Q: For `CC1(C)CC(O)CCCCCCOc2c(CN)cccc2NC(=O)c2nc(cnc2N)-c2ccc(cc2)S1(=O)=O` (stereo not given), which growth is on record?
A: The growth was -49.3% (active).

Q: Which growth does the source give for `O=CN1N=C(c2ccc(Cl)cc2)CC1c1cccc(Nc2ccnc3cc(C(F)(F)F)ccc23)c1` (stereo not given) here?
A: Its growth is 31.6% (inactive).

Q: How did the growth turn out when `Nc1ncc(-c2cnn(C3CCNCC3)c2)cc1-c1nc2cc(Cl)ccc2o1` was run?
A: The growth was -71.3% (active).

Q: With `O=C(c1ccccc1)c1c(/C=C/c2ccc(Cl)cc2)nc2ccccc2c1/C=C/c1cccs1` as the compound, how does the growth read?
A: Its growth is 102% (inactive).

Q: How did the growth turn out when `Cc1nc2sc(C(=O)Nc3ccccc3)c(N)c2cc1C(=O)/C=C/c1ccccc1` was run?
A: Its growth is 3.44% (active).

Q: `O=C(CCCCCCCCC(=O)Nc1cccc(C2=NCCN2)c1)Nc1cccc(C2=NCCN2)c1` was tested. Which growth did it give?
A: Its growth is 81.9% (inactive).

Q: With `Nc1cc(N)c(N)cc1N` as the compound, how does the growth read?
A: The growth was 29.1% (inactive).
